According to the supplement of paper PMC10127200:
Structures can show the parent of a compound that is named as a salt.

Columns and labels:
Assay in all cases: Euclidean distance of Cell Painting phenotypic profile (signed KS, 77 features) to DMSO centroid (dimensionless distance); 5 or 10 uM (library dependent); higher = stronger phenotypic change vs DMSO (phenoactivity)
Conditions in all cases: 48 h
786-O = tested on: 786-O
Method in brief: (§1)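 Stained cells were imaged confocally at 20X with 9 fields per well, after 48 h of exposure to library compounds at 10 or 5 uM (set by library; 0.1% DMSO final). The cells were five cancer lines and a healthy fibroblast line. From the images, Harmony extracted 77 features, each expressed as a signed Kolmogorov-Smirnov statistic relative to same-plate vehicle wells. Phenoactivity is measured as Euclidean distance to the median vehicle profile, using plate-position-corrected, correlation-weighted profiles averaged across replicates at the top dose.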

A549 = tested on: A549
Method in brief: as §1

DU145 = tested on: DU145
Method in brief: as §1

FB = tested on: FB
Method in brief: as §1

HEPG2 = tested on: HEPG2
Method in brief: as §1

OVCAR4 = tested on: OVCAR4
Method in brief: as §1

Row | Compound | Euclidean distance (786-O) | Euclidean distance (A549) | Euclidean distance (DU145) | Euclidean distance (FB) | Euclidean distance (HEPG2) | Euclidean distance (OVCAR4)
1 | CC(C)(Oc1ccc(CCNC(=O)c2ccc(Cl)cc2)cc1)C(=O)O [Bezafibrate] | 0.885 | 1.16 | 0.777 | 1.09 | 1.04 | 1.71
2 | CN(C)Cc1ccc(S(=O)(=O)n2ccc(/C=C/C(=O)NO)c2)cc1 [Resminostat] | 2.67 | 2.99 | 2.58 | 3.52 | 2.9 | 2.81
3 | Cn1nnnc1SCC1=C(C(=O)O)N2C(=O)[C@@H](NC(=O)[C@H](OC=O)c3ccccc3)[C@H]2SC1 [Cefamandole nafate] | 1.06 | 0.559 | 1.12 | 0.954 | 0.484 | 0.965
4 | C#C[C@]1(O)CC[C@H]2[C@@H]3CCC4=CCCC[C@@H]4[C@H]3CC[C@@]21C [Lynestrenol] | 1.13 | 1.3 | 1.48 | 1.17 | 0.777 | 1.41
5 | CCN(Cc1ccncc1)C(=O)C(CO)c1ccccc1 (centres undefined) [Tropicamide] | 1.11 | 1.27 | 1.8 | 1.01 | 0.684 | 1.3
6 | C/C=C(/C)C(=O)O[C@H]1[C@H](OC(C)=O)[C@@]2(CO)C(CC1(C)C)C1=CCC3[C@@]4(C)CCC(O[C@@H]5O[C@H](C(=O)O)[C@@H](O[C@@H]6O[C@H](CO)[C@@H](O)[C@H](O)[C@H]6O)[C@H](O)[C@H]5O[C@@H]5O[C@H](CO)[C@@H](O)[C@H](O)[C@H]5O)[C@](C)(CO)C4CC[C@@]3(C)[C@]1(C)C[C@H]2O.C/C=C(\C)C(=O)O[C@H]1[C@H](OC(C)=O)[C@@]2(CO)C(CC1(C)C)C1=CCC3[C@@]4(C)CCC(O[C@@H]5O[C@H](C(=O)O)[C@@H](O[C@@H]6O[C@H](CO)[C@@H](O)[C@H](O)[C@H]6O)[C@H](O)[C@H]5O[C@@H]5O[C@H](CO)[C@@H](O)[C@H](O)[C@H]5O)[C@](C)(CO)C4CC[C@@]3(C)[C@]1(C)C[C@H]2O (some centres undefined) [Escin] | 1.14 | 0.784 | 0.972 | 1.18 | 0.678 | 1.24
7 | Cc1ccc(F)c(NC(=O)Nc2ccc(-c3cccc4[nH]nc(N)c34)cc2)c1 [Linifanib (ABT-869)] | 1.23 | 2.53 | 1.64 | 1.81 | 4.87 | 1.29
8 | CCCNc1nc(Nc2ccc(C#N)cc2)ncc1C#CCCCNC(=O)[C@H](C)N(C)C(=O)/C=C/CN(C)C | 6.39 | 4.68 | 5.29 | 5.42 | 5 | 5.67
9 | O=c1c(O)c(-c2ccc(O)c(O)c2)oc2cc(O)cc(O)c12 [Quercetin Dihydrate] | 0.703 | 1.01 | 0.731 | 0.799 | 0.874 | 0.868
10 | COc1cc2nc(N3CCN(C(=O)C4CCCO4)CC3)nc(N)c2cc1OC (centres undefined) [Terazosin HCl Dihydrate] | 1.02 | 0.591 | 1.34 | 1.07 | 1.69 | 1.43
11 | O=C(O)c1cn(-c2ccc(F)cc2)c2cc(N3CCNCC3)c(F)cc2c1=O [Sarafloxacin HCl] | 1.11 | 0.812 | 1.78 | 0.799 | 0.601 | 0.719
12 | CC(NCCc1ccc(O)cc1)C(O)c1ccc(O)cc1 (centres undefined) [Ritodrine HCl] | 1.08 | 0.752 | 0.998 | 1.01 | 0.393 | 0.728
13 | COC(=O)C1=C(C)NC(C)=C(C(=O)OCC(C)C)C1c1ccccc1[N+](=O)[O-] (centres undefined) [Nisoldipine] | 2.53 | 0.958 | 1.95 | 1.86 | 2.21 | 1.43
14 | O=C1Nc2ccc(CN3C(=O)CSC3=O)cc2/C1=C/c1cc(CN2CCOCC2)c[nH]1 | 1.07 | 1.06 | 0.896 | 1.11 | 0.385 | 0.658
15 | COc1ccc(F)c(F)c1C(=O)c1cnc(NC2CCN(S(C)(=O)=O)CC2)nc1N | 2.79 | 3.51 | 2.68 | 2.58 | 3.18 | 4.31
16 | O=[N+]([O-])c1cn2c(n1)OC[C@@H](OCc1ccc(OC(F)(F)F)cc1)C2 | 1.49 | 1.06 | 0.837 | 1.12 | 0.872 | 1.03
17 | N=C(N)c1ccc(OCCCCCOc2ccc(C(=N)N)cc2)cc1 [Pentamidine] | 1.54 | 2.11 | 1.64 | 0.958 | 2.12 | 1.65
18 | N=C(N)N [Guanidine HCl] | 0.653 | 0.962 | 0.525 | 0.612 | 0.512 | 0.648
19 | CC(/C=C/C(=O)NO)=C\[C@@H](C)C(=O)c1ccc(N(C)C)cc1 [Trichostatin A] | 3.62 | 4.26 | 3.19 | 4.05 | 3.58 | 3.53
20 | O=c1[nH]c(=O)n([C@H]2C[C@H](O)[C@@H](CO)O2)cc1/C=C/Br [Brivudine] | 1.21 | 0.849 | 0.765 | 1.07 | 0.725 | 0.962
21 | CO/N=C(\C(=O)N[C@@H]1C(=O)N2C(C(=O)[O-])=C(C[N+]3(C)CCCC3)CS[C@H]12)c1csc(N)n1 [Cefepime Dihydrochloride Monohydrate] | 1.34 | 0.501 | 0.945 | 1.1 | 0.514 | 0.878
22 | CCN(CC)CCCC(C)Nc1c2ccc(Cl)cc2nc2ccc(OC)cc12 (centres undefined) [Quinacrine 2HCl] | 3.59 | 4.6 | 2.81 | 5.56 | 4.32 | 3.92

Row | Compound | Euclidean distance (786-O) | Euclidean distance (A549) | Euclidean distance (DU145) | Euclidean distance (FB) | Euclidean distance (HEPG2) | Euclidean distance (OVCAR4)
23 | CCN(CC)Cc1cc(Nc2ccnc3cc(Cl)ccc23)ccc1O [Amodiaquine hydrochloride] | 2.94 | 2.7 | 1.67 | 3.45 | 2.69 | 2.51
24 | COc1cc(O)c2c(c1)oc(=O)c1c3cc(O)c(O)cc3oc21 [Wedelolactone] | 1.08 | 1.94 | 1.02 | 2.37 | 2.5 | 2.37
25 | C[n+]1ccccc1/C=N/O [Pralidoxime chloride] | 1.41 | 0.85 | 1.53 | 1.2 | 0.755 | 1.08
26 | COc1ccc([C@H]2CNC(=O)C2)cc1OC1CCCC1 [S- (+)-Rolipram] | 1.12 | 1.46 | 1 | 0.792 | 1.24 | 1.49
27 | CCCCC(CC)COC(=O)CC(C(=O)OCC(CC)CCCC)S(=O)(=O)O (centres undefined) [Docusate Sodium] | 0.771 | 0.602 | 0.942 | 1.2 | 0.96 | 1.25
28 | NS(=O)(=O)Cc1noc2ccccc12 [Zonisamide] | 1.61 | 0.951 | 0.986 | 0.762 | 0.835 | 1.9
29 | Cc1cc(C)nc(O)n1.O=C(Nc1ccc([N+](=O)[O-])cc1)Nc1ccc([N+](=O)[O-])cc1 [Nicarbazin] | 1.37 | 1.24 | 0.953 | 1.62 | 0.833 | 1.15
30 | O=C(O)C1CSCN1 (centres undefined) [Timonacic] | 1.39 | 0.753 | 0.835 | 0.853 | 0.578 | 1.18
31 | CCn1cc(C(=O)O)c(=O)c2ccc(C)nc21 [Nalidixic acid] | 1.33 | 0.755 | 1.12 | 1.07 | 0.602 | 1.5
32 | N.N.O=C([O-])C[O-].[Pt+2] [Nedaplatin] | 3.19 | 2.86 | 4.02 | 3.24 | 2.92 | 2.99
33 | CCN(CC)CCNC(=O)c1c(C)[nH]c(/C=C2\C(=O)Nc3ccc(F)cc32)c1C [Sunitinib] | 3.58 | 3.66 | 2.98 | 4.34 | 3.3 | 2.86
34 | O=c1c(O)c(-c2cc(O)c(O)c(O)c2)oc2cc(O)cc(O)c12 [Myricetin] | 0.872 | 2.24 | 2.15 | 1.76 | 1.1 | 2.1
35 | C/C=C(/C(=C/C)c1ccc(O)cc1)c1ccc(O)cc1 [Dienestrol] | 0.782 | 0.603 | 0.8 | 0.859 | 0.715 | 0.784
36 | CN1C(CCl)Nc2cc(Cl)c(S(N)(=O)=O)cc2S1(=O)=O (centres undefined) [Methyclothiazide] | 1.01 | 0.722 | 0.72 | 0.776 | 0.485 | 1.52
37 | Cn1cnc2c1c(=O)[nH]c(=O)n2C [Theobromine] | 0.718 | 0.658 | 0.727 | 0.792 | 1.77 | 0.9
38 | OB1OCc2cc(F)ccc21 [Tavaborole (AN-2690)] | 0.735 | 0.76 | 0.961 | 1.16 | 0.354 | 0.974
39 | Clc1ccc2c(c1)CCc1cccnc1C2=C1CCNCC1 [Desloratadine] | 1.38 | 0.811 | 1.51 | 1.83 | 2.17 | 1.88
40 | C[C@H]1CNC(=O)c2cnn3ccc(nc23)N[C@H](C)c2cc(F)ccc2O1 | 4.06 | 4.83 | 5.02 | 3.45 | 2.14 | 4.45
41 | CC(C)(C)C(=O)C(Oc1ccc(Cl)cc1)n1ccnc1 (centres undefined) [Climbazole] | 0.898 | 0.838 | 0.641 | 1.02 | 0.579 | 1.29
42 | CNC(=O)c1ccccc1Nc1nc(Nc2ccc(N3CCOCC3)cc2OC)ncc1Cl | 2.97 | 3.02 | 2.18 | 3.92 | 2.08 | 3.5
43 | C[C@H](NC(=O)Cc1cc(F)cc(F)c1)C(=O)N[C@H](C(=O)OC(C)(C)C)c1ccccc1 | 1.92 | 1.48 | 1.11 | 0.913 | 1.57 | 1.26
44 | CCCCCCCCOc1ccccc1C(=O)Nc1ccc(C(=O)OCC[N+](C)(CC)CC)cc1 [Otilonium Bromide] | 1.03 | 1.09 | 1.91 | 1.24 | 1.11 | 1.03
